The values that follow come from PubChem BioAssay (EPA / NIEHS).

Read-out in test [1]: Monocyte Chemoattractant Protein-1 (MCP1), CCL2 (gene 6347)
Description: BSK_3C_MCP1: BioMAP Diversity Plus: 3C Assay for Monocyte Chemoattractant Protein-1 (MCP1) Biomarker Activity (AID 2283017). Particulars: primary human endothelial cells (HUVEC); actives raise or lower the signal. The method, boiled down: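 Endothelial cells from human umbilical vein are dosed with chemical, cultured 24 h, then assayed for MCP-1 by ELISA; both increases and decreases are modelled against DMSO controls.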

Read-out in test [2]: Monocyte Chemoattractant Protein-1 (MCP1), CCL2 (gene 6347)
Description: BSK_4H_MCP1: BioMAP Diversity Plus: 4H Assay for Monocyte Chemoattractant Protein-1 (MCP1) Biomarker Activity (AID 2283018). Particulars: primary human endothelial cells (HUVEC); actives raise or lower the signal. Summed up: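 Human umbilical vein endothelial cells (4H system) exposed to chemicals for 24 h in 96-well format. MCP-1 measured by ELISA; bidirectional fitting against DMSO, with SRB total-protein staining in parallel cultures for cytotoxicity.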

Read-out in test [3]: Monokine induced gamma interferon (MIG), CXCL9 (gene 4283)
Description: BSK_3C_MIG: BioMAP Diversity Plus: 3C Assay for Monokine induced gamma interferon (MIG) Biomarker Activity (AID 2283021).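 On AC50: MIG protein level measured by immunoassay in the treated endothelial cultures.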 Conditions: primary human endothelial cells (HUVEC); actives raise or lower the signal. Summed up:
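HUVEC primary endothelial cultures dosed with chemical; MIG quantified by ELISA at 24 h. Data fitted bidirectionally against DMSO control, with parallel SRB total-protein staining for cytotoxicity.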

A short description of test [4]: BSK_3C_SRB: Viability Assessment in the BioMAP Diversity Plus: 3C Assay (AID 2283023).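 Further: cells read 24 h after compound dosing; fitted both ways against DMSO so a hit may be signal rise or drop.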 Conditions: primary human endothelial cells (HUVEC). The method, boiled down:
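Cells were dosed with chemical, cultured 24 h, fixed with 10% TCA, stained with 0.1% SRB and read at 560 nm. Human umbilical vein endothelium was used; DMSO served as negative control and baseline.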

A short description of test [5]: BSK_4H_SRB: Viability Assessment in the BioMAP Diversity Plus: 4H Assay (AID 2283027).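 Further: cells exposed to compound for 24 h before staining.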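 On AC50: curves fitted both ways versus DMSO so AC50 may be loss or gain.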 Particulars: primary human endothelial cells (HUVEC). Summed up: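 Absorbance at 560 nm of SRB-stained total protein served as the viability read-out in confluent primary human umbilical vein endothelium 24 h after chemical treatment. Curves were fitted bidirectionally against DMSO as negative control.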

Test [6] in a line: BSK_BE3C_SRB: Viability Assessment in the BioMAP Diversity Plus: BE3C Assay (AID 2283028).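 On AC50: fitted both ways so AC50 may mark signal gain or loss versus DMSO.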 Conditions: primary human bronchial epithelial cells. Summed up: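 Overt cytotoxicity was assessed as total protein in confluent human primary bronchial epithelial cultures 24 h after chemical addition, using 0.1% sulforhodamine B staining read at 560 nm.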
Read-out in test [7]: Monokine induced gamma interferon (MIG), CXCL9 (gene 4283)
Description: BSK_BE3C_MIG: BioMAP Diversity Plus: BE3C Assay for Monokine induced gamma interferon (MIG) Biomarker Activity (AID 2283035).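 On outcome: MIG protein measured by ELISA in BE3C cultures after 24 h of dosing.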 Conditions: primary human bronchial epithelial cells; actives raise or lower the signal. The method, boiled down: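 MIG level was determined by ELISA after 24 h chemical treatment of primary human bronchial epithelial cells. Values were fitted bidirectionally with DMSO as the negative control and activity baseline.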

Read-out in test [8]: Plasminogen activator inhibitor-1 (PAI1), SERPINE1 (gene 5054)
In words: BSK_BE3C_PAI1: BioMAP Diversity Plus: BE3C Assay for Plasminogen activator inhibitor-1 (PAI1) Biomarker Activity (AID 2283037). Particulars: primary human bronchial epithelial cells; actives raise or lower the signal. Summed up:
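Primary human bronchial epithelial cells (BE3C system) exposed 24 h; PAI-1 quantified by ELISA. Parallel sulforhodamine B staining of total protein flags cytotoxicity. Bidirectional fit versus DMSO.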

Read-out in test [9]: Urokinase-type plasminogen activator receptor (uPAR), PLAUR (gene 5329)
Description: BSK_BE3C_uPAR: BioMAP Diversity Plus: BE3C Assay for Urokinase-type plasminogen activator receptor (uPAR) Biomarker Activity (AID 2283039).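 On outcome: uPAR protein level measured by ELISA on the cells; cells exposed to compound for one day before measurement.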 Conditions: primary human bronchial epithelial cells; actives raise or lower the signal. The method, boiled down: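 Primary human bronchial epithelial cells dosed for 24 h; uPAR quantified by ELISA with bidirectional fitting against DMSO. Overt cytotoxicity assessed in parallel cultures by SRB total-protein staining (0.1% SRB, 560 nm).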

Read-out in test [10]: Interleukin-8 (IL8), CXCL8 (gene 3576)
In words: BSK_CASM3C_IL8: BioMAP Diversity Plus: CASM3C Assay for Interleukin-8 (IL8) Biomarker Activity (AID 2283042).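 Further: IL-8 protein level quantified by ELISA.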 Conditions: primary human coronary artery smooth muscle cells; actives raise or lower the signal.

Read-out in test [11]: Human Leukocyte Antigen - DR isotype (HLADR), HLA-DRA (gene 3122)
Description: BSK_CASM3C_HLADR: BioMAP Diversity Plus: CASM3C Assay for Human Leukocyte Antigen - DR isotype (HLADR) Biomarker Activity (AID 2283043).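 Further: cell-surface HLA-DR protein level quantified by ELISA.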 Particulars: primary human coronary artery smooth muscle cells; actives raise or lower the signal.

Read-out in test [12]: Macrophage colony-stimulating factor (MCSF), CSF1 (gene 1435)
In words: BSK_CASM3C_MCSF: BioMAP Diversity Plus: CASM3C Assay for Macrophage colony-stimulating factor (MCSF) Biomarker Activity (AID 2283044).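 Further: M-CSF protein amount quantified by ELISA after 24 h exposure.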 Conditions: primary human coronary artery smooth muscle cells; actives raise or lower the signal.

Read-out in test [13]: Low-density lipoprotein receptor (LDLR), LDLR (gene 3949)
In words: BSK_CASM3C_LDLR: BioMAP Diversity Plus: CASM3C Assay for Low-density lipoprotein receptor (LDLR) Biomarker Activity (AID 2283045).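 Further: LDLR protein level on the cell surface quantified by ELISA.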 Conditions: primary human coronary artery smooth muscle cells; actives raise or lower the signal.

Read-out in test [14]: Monocyte Chemoattractant Protein-1 (MCP1), CCL2 (gene 6347)
Description: BSK_CASM3C_MCP1: BioMAP Diversity Plus: CASM3C Assay for Monocyte Chemoattractant Protein-1 (MCP1) Biomarker Activity (AID 2283046).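 Further: MCP-1 level quantified by ELISA 24 h after dosing.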 Particulars: primary human coronary artery smooth muscle cells; actives raise or lower the signal.

Test [15] in a line: BSK_CASM3C_Proliferation: Cell Proliferation Assessment in the BioMAP Diversity Plus: CASM3C Assay (AID 2283047).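 Further: sulforhodamine B total protein stain as relative cell number at 560 nm; sub-confluent cells exposed 48 h before staining; fitted both ways against DMSO so gain or loss of cell number.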 Particulars: primary human coronary artery smooth muscle cells.
Test [16] in a line: BSK_CASM3C_SRB: Viability Assessment in the BioMAP Diversity Plus: CASM3C Assay (AID 2283050). Conditions: primary human coronary artery smooth muscle cells.
Read-out in test [17]: Interferon-gamma inducible Protein 10 (IP10), CXCL10 (gene 3627)
Description: BSK_hDFCGF_IP10: BioMAP Diversity Plus: hDFCGF Assay for Interferon-gamma inducible Protein 10 (IP10) Biomarker Activity (AID 2283053). Conditions: primary human foreskin fibroblasts; actives raise or lower the signal. Summed up: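 Primary human foreskin fibroblasts exposed to chemicals for 24 h. IP-10 measured by ELISA; changes fitted bidirectionally against DMSO baseline.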

Read-out in test [18]: Interleukin-8 (IL8), CXCL8 (gene 3576)
In words: BSK_hDFCGF_IL8: BioMAP Diversity Plus: hDFCGF Assay for Interleukin-8 (IL8) Biomarker Activity (AID 2283058). Particulars: primary human foreskin fibroblasts; actives raise or lower the signal. The method, boiled down:
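IL-8 levels from compound-treated primary human fibroblasts were read by ELISA at 24 h, with DMSO serving as baseline for bidirectional fitting.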

Test [19] is described as follows: BSK_hDFCGF_Proliferation: Cell Proliferation Assessment in the BioMAP Diversity Plus: hDFCGF Assay (AID 2283059).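 Further: curves fitted for both rise and fall of signal versus DMSO baseline.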 Particulars: primary human foreskin fibroblasts. Summed up:
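This proliferation readout used SRB total-protein staining of human foreskin fibroblasts […], normalized to DMSO with bidirectional curve fitting.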

Read-out in test [20]: Macrophage colony-stimulating factor (MCSF), CSF1 (gene 1435)
Description: BSK_hDFCGF_MCSF: BioMAP Diversity Plus: hDFCGF Assay for Macrophage colony-stimulating factor (MCSF) Biomarker Activity (AID 2283060). Conditions: AC50: primary human foreskin fibroblasts, actives raise or lower the signal unless noted; outcome: primary human foreskin fibroblasts, actives raise or lower the signal unless noted. Summed up:
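M-CSF levels, determined by ELISA, are taken at 24 h after dosing human skin fibroblasts. Responses in either direction are fitted with DMSO serving as the baseline.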

“And” between values parts separate entries of the source, which are not always exact repeats. Identical values can stand only once. The source made the active and inactive calls. How the source made its calls: active means hit-call score of the fitted dose curve at least 0.9, where 1 is the maximum; inactive means score below 0.9.

As to `OC(C(F)(F)F)(C(F)(F)F)C(O)(C(F)(F)F)C(F)(F)F`, the AC50 is 49.9 µM (active) and 50.5 µM (active) in test [1]; 21.5 µM (active) and 10.1 µM (active) in test [2]; 43.7 µM (active) and 50.9 µM (active) in [3]; 30 µM (active) and 27.7 µM (active) in test [4]; 27.5 µM (active) and 26 µM (active) in test [5]; 48 µM (active) and 48.9 µM (active) in [6]. The AC50 in [7] was 54.8 µM (active) and 54.6 µM (active); in test [8] it was 13.9 µM (active) and 12.5 µM (active); in test [9] it was 14.4 µM (active) and 13.8 µM (active); in test [11], 18.7 µM (active) and 7.57 µM (active); in test [12] it was 49 µM (active) and 50.5 µM (active); in test [15], 27.7 µM (active) and 28.9 µM (active). Also, the AC50 was 30 µM (active) and 26.9 µM (active) in [16]; 20.1 µM (active) and 23.8 µM (active) in [17]; 15.5 µM (active) and 16.8 µM (active) in [19]; 14.3 µM (active) and 19.2 µM (active) in [20]. The result in test [10], in [13], in test [14] and in test [18] was inactive.
For the compound `CCC[Si](OC(C)=O)(OC(C)=O)OC(C)=O`, the outcome in test [1], in test [2], in test [3], in test [4], in test [5] and in test [6] was inactive. Also, the outcome in test [7], in [8], in test [9], in [10], in test [11] and in [12] was inactive. Also, the result in test [13], in test [14], in test [15], in [16], in test [17] and in test [18] was inactive. In addition, the outcome in test [19] and in [20] was inactive.
With `O=[N+]([O-])c1cc(S(=O)(=O)Nc2ccccc2)ccc1Nc1ccccc1`, the AC50 in [1] is 32.3 µM (active) and 30 µM (active); in [2], 27.8 µM (active) and 20 µM (active); in [4], 30.3 µM (active) and 30.8 µM (active); in [5], 30.5 µM (active) and 31 µM (active); in test [6] it was 27.5 µM (active) and 31.7 µM (active); in test [7] it was 31 µM (active) and 34.2 µM (active). The AC50 in test [8] is 24.7 µM (active) and 27.1 µM (active); in test [9], 32.4 µM (active) and 31.6 µM (active); in test [17], 29.8 µM (active) and 31.5 µM (active); in test [18] it was 38.9 µM (active) and 36.7 µM (active); in test [19], 14 µM (active) and 14.3 µM (active); in [20], 29.3 µM (active) and 29.5 µM (active). Also, the outcome in test [3], in test [10], in [11], in [12], in [13] and in test [14] was inactive. Besides, the result in [15] and in test [16] was inactive.
On to `COc1cc(CNC(=O)CCCC/C=C/C(C)C)ccc1O`, for which the result in [1], in test [2], in [3], in test [4], in test [5] and in test [6] was inactive. The result in [7], in test [8], in [9], in test [10], in test [12] and in test [13] was inactive. The result in test [14], in test [15], in [16], in [17], in test [18] and in test [20] was inactive. In addition, the AC50 is 16.8 µM (active) and 5.89 µM (active) in test [11]; 1.26 µM (active) and 1.37 µM (active) in test [19].
As for `COc1ccccc1Oc1c(NS(=O)(=O)c2ccc(C(C)(C)C)cc2)nc(-c2ncccn2)nc1OCCO`, the outcome in test [1], in test [2], in [3], in [4], in test [5] and in test [6] was inactive. The outcome in [7], in test [8], in test [9], in [10], in test [11] and in test [13] was inactive. The result in [14], in test [15], in test [16], in test [17], in test [18] and in [20] was inactive. The AC50 in [12] is 4.05 µM (active) and 5.31 µM (active); in test [19], 20 µM (active) and 15.3 µM (active).

In general, AC50 refers to the concentration giving half of the maximal activity seen.
